{"source": "PubChem BioAssay (EPA / NIEHS)", "note": "Several values for one entry are separate records, joined by “and”; a condition that tells them apart may be missing. Equal entries are not always repeated. Activity calls are given as the source filed them. How the source made its calls: active means hit-call score of the fitted dose curve at least 0.9, where 1 is the maximum; inactive means score below 0.9.", "data": [{"test": "BSK_3C_Proliferation: Cell Proliferation Assessment in the BioMAP Diversity Plus: 3C Assay (AID 2283006);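 on AC50: potency may reflect either rise or fall in cell number versus DMSO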", "settings": "primary human endothelial cells (HUVEC)", "protocol": "BSK_3C is a cell-based, multiplexed-readout assay that uses umbilical vein endothelium, a human vascular primary cell, with measurements taken at 24 hours after chemical dosing in a 96-well plate.BSK_3C_Proliferation is an assay component measured in the BSK_3C assay. It measures 0.1% sulforhodamine related to cell proliferation using Sulforhodamine staining technology.Data from the assay component BSK_3C_Proliferation was analyzed into 1 assay endpoint. This assay endpoint, BSK_3C_Proliferation, was analyzed with bidirectional fitting relative to DMSO as the negative control and baseline of activity. Using a type of viability reporter, measures of total protein for gain or loss-of-signal activity can be used to understand the viability at the cellular-level. Furthermore, this assay endpoint can be referred to as a secondary readout, because this assay has produced multiple assay endpoints where this one serves a viability function. To generalize the intended target to other relatable targets, this assay endpoint is annotated to the cell cycle intended target family, where the subfamily is proliferation.\nThe levels of cell surface (or secreted, indicated by the prefix \"s\") biomarker endpoints were measured by ELISA. Overt cytotoxicity to cells in confluent adherent cultures (all systems other than the BT system) was assessed by measuring total protein levels using sulforhodamine B (SRB) staining in parallel cultures at the time of biomarker measurements, indicated as SRB endpoints. For proliferation assays for adherent cell types, individual cell types are cultured at sub-confluence and relative cell numbers quantified by SRB staining at time points optimized for each system (48 h: 3C and CASM3C systems; 72 h: BT and HDF3CGF systems; 96 h: SAg system). SRB was performed by staining cells with 0.1% SRB after fixation with 10% TCA and reading wells at 560 nm.Viability and proliferation of PBMC (T cells) was quantified by Alamar Blue reduction for the SAg and BT systems. For PBMC viability (referred to as PBMC Cytotoxicity within the assay endpoint names), cells were plated (75,000/well in a 96-well plate) and then chemical samples added for 1 h before addition of activators, SEB and TSST-1 (20 ng/mL final concentration each). Cells were incubated for 90 h. Then, Alamar Blue (20 uL/well) (Invitrogen, Cat DAL1100) was added for 6 h, and the plates were read with a fluorescence microplate reader at 546/580 nm (excitation/emission). For PBMC proliferation, cells were plated and activated as above but incubated for only 16 h prior to addition of Alamar Blue. Plates were read after 6 h.", "values": [{"smiles": "COCc1c(C(C)C)nc(C(C)C)c(/C=C/[C@@H](O)C[C@@H](O)CC(=O)O)c1-c1ccc(F)cc1", "AC50": "0.039 µM (active)"}, {"smiles": "COc1ccc2nc(N)sc2c1", "outcome": "inactive"}, {"smiles": "C=CCOCC(O)CCl", "note": "(stereo unspecified)", "outcome": "inactive"}, {"smiles": "S=C(NC1CCCCC1)NC1CCCCC1", "outcome": "inactive"}, {"smiles": "O=Nc1ccc(O)cc1", "outcome": "inactive"}, {"smiles": "C=CCOc1c(Br)cc(Br)cc1Br", "AC50": "25.8 µM (active)"}, {"smiles": "C/C=C\\C/C=C/CCCCCCCCOC(C)=O", "AC50": "22.3 µM (active)"}, {"smiles": "c1ccc2c(c1)ccc1ncccc12", "AC50": "20 µM (active)"}, {"smiles": "C=CC(=O)OCC(Br)CBr", "note": "(stereo unspecified)", "AC50": "9.42 µM (active)"}, {"smiles": "N#[N+]c1ccc2c(S(=O)(=O)[O-])cccc2c1O", "outcome": "inactive"}, {"smiles": "CCOC(=O)c1ccccc1C(=C1C=C(Br)C(=O)C(Br)=C1)c1cc(Br)c(O)c(Br)c1", "AC50": "20.1 µM (active) and 19.1 µM (active)"}, {"smiles": "CCCCCCCCc1ccc(Nc2ccc(CCCCCCCC)cc2)cc1", "outcome": "inactive"}, {"smiles": "C=CC=CC=CCCCCC", "outcome": "inactive"}, {"smiles": "CC1OC1C1CCC2(C)OC2C1", "note": "(stereo unspecified)", "outcome": "inactive"}, {"smiles": "CCO[Si](CCCN=C=O)(OCC)OCC", "outcome": "inactive"}, {"smiles": "O=C(Cl)c1cc(C(=O)Cl)cc(C(=O)Cl)c1", "AC50": "6.87 µM (active)"}, {"smiles": "C#CC1(O)CC[C@H]2[C@@H]3CCC4=CCCC[C@@H]4[C@H]3CC[C@@]21C", "note": "(stereo partly specified)", "AC50": "11 µM (active)"}, {"smiles": "CCCCCCCCCCCCCCCC[N+](C)(C)CC", "AC50": "0.636 µM (active)"}, {"smiles": "C=C[Si](OC(C)=O)(OC(C)=O)OC(C)=O", "outcome": "inactive"}, {"smiles": "c1ccc(-c2ccccn2)nc1", "AC50": "29 µM (active)"}, {"smiles": "O=c1c2ccccc2oc2ccccc12", "outcome": "inactive"}, {"smiles": "O=C(c1ccc(O)cc1)c1ccc(O)cc1O", "AC50": "20 µM (active) and 15 µM (active)"}, {"smiles": "CO[Si](OC)(OC)c1ccccc1", "outcome": "inactive"}, {"smiles": "CN1C(=O)N(C)C(O)C1O", "note": "(stereo unspecified)", "outcome": "inactive"}, {"smiles": "c1ccc2c(c1)ccc1cc3c(ccc4ccccc43)cc12", "outcome": "inactive"}, {"smiles": "CCCCC(CC)COCC1CO1", "note": "(stereo unspecified)", "outcome": "inactive"}, {"smiles": "CCCCC(CC)COC(=O)c1ccccc1O", "note": "(stereo unspecified)", "AC50": "17.3 µM (active)"}, {"smiles": "O=C(Nc1ccccc1SSc1ccccc1NC(=O)c1ccccc1)c1ccccc1", "AC50": "5.29 µM (active)"}, {"smiles": "CCO[Si](C)(OCC)OCC", "outcome": "inactive"}, {"smiles": "CCCCC/C=C\\C/C=C\\CCCCCCCC(=O)OC", "AC50": "27.1 µM (active)"}, {"smiles": "CCOc1nc(F)cc2nc(S(=O)(=O)Nc3c(Cl)cccc3C(=O)OC)nn12", "outcome": "inactive"}, {"smiles": "CC(C)C(=O)C(C)C", "outcome": "inactive"}, {"smiles": "CC(C)(c1cc(Br)c(OCCO)c(Br)c1)c1cc(Br)c(OCCO)c(Br)c1", "AC50": "11.9 µM (active)"}, {"smiles": "O=C1CCCN1CCO", "outcome": "inactive"}, {"smiles": "CCCCNc1ccc(NCCCC)c2c1C(=O)c1ccccc1C2=O", "outcome": "inactive"}, {"smiles": "Nc1ccc(N)c(Cl)c1", "AC50": "13.1 µM (active) and 16.2 µM (active)"}]}]}
